Test results taken from the supplement of paper PMC12494721.
Where a name gives a salt, the structure may show the parent alone.

The compounds below were run on Klebsiella aerogenes DSM 30053 (assay: fold change of Cadaverine concentration vs plate DMSO controls (fold change (ratio)); higher = more amine produced, active = hit call of the paper (significant change in both replicates, either direction)). Conditions: incubation time: 27 h, anaerobic, 37 °C;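 for the amine columns active = adjusted P below 0.05 in both replicates with a change the same way and a mean fold change under 0.8 or over 1.25; inactive = the rest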.
Outline: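 Amines were quantified by LC–triple-quadrupole MS in dynamic MRM mode against external calibration curves, with drift correction within each batch. The samples were whole anaerobic mGAM cultures of four gut bacterial strains, grown for 27 h at 37 °C in 80 µL wells and extracted with cold acetonitrile/methanol with 0.1% formic acid, then centrifuged. Values are reported as fold change over DMSO controls on the same plate. The mean of 2 biological replicates is given.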

Fold change of Cadaverine concentration, inactive:
Oc1c(Cl)cc(Cl)c2cccnc12 [Chloroxine] (20 µM) 1.01
O=C1NCCN1CCN1CCC(c2cn(-c3ccc(F)cc3)c3ccc(Cl)cc23)CC1 [Sertindole] (20 µM) 1
CCSc1ccc2c(c1)N(CCCN1CCN(C)CC1)c1ccccc1S2 [Thiethylperazine maleate] (20 µM) 1.05
Cc1ccsc1/C=C/C1=NCCCN1C [Morantel tartrate] (20 µM) 1.01
COc1cc(C)nc(-n2nc(C)cc2OC)n1 [Epirizole] (20 µM) 1.02
CCC1(c2ccccc2)NC(=O)N(C)C1=O (stereo not given) [Mephenytoin] (20 µM) 1.02
CCCCCCCC/C=C\CCCCCCCCCCCC(=O)O [Erucic acid] (20 µM) 0.99
C#CCN(C)CCCOc1ccc(Cl)cc1Cl [Clorgyline hydrochloride] (20 µM) 0.991
CC1=NN(c2ccccc2)C(=O)C1 [Edaravone] (20 µM) 1.01
CC(=O)N[C@H]1[C@H]([C@H](O)[C@H](O)CO)OC(C(=O)O)=C[C@@H]1NC(=N)N [Zanamivir] (20 µM) 0.991
Cc1ccc(S(=O)(=O)NC(=O)NN2CCCCCC2)cc1 [Tolazamide] (20 µM) 1.02
CN1CCN(C2=Nc3cc(Cl)ccc3Nc3ccccc32)CC1 [Clozapine] (20 µM) 1
CCCNC(C)(C)C(=O)Nc1ccccc1C [Quatacaine] (20 µM) 0.997
CN(C)c1cc(NC(=O)CNC(C)(C)C)c(O)c2c1C[C@H]1C[C@H]3[C@H](N(C)C)C(=O)C(C(N)=O)=C(O)[C@@]3(O)C(=O)C1=C2O [Tigecycline] (20 µM) 1.03
CCOC(=O)[N-]c1c[n+](N2CCOCC2)no1 [Molsidomine] (20 µM) 1
CCN(CC)CCOC(=O)C(Cc1cccc2ccccc12)CC1CCCO1 (stereo not given) [Nafronyl oxalate] (20 µM) 0.996
CCN(CC)CCOC(=O)C1(C2CCCCC2)CCCCC1 [Dicyclomine hydrochloride] (20 µM) 1
CC[C@H]1OC(=O)[C@H](C)[C@@H](O[C@H]2C[C@@](C)(OC)[C@@H](O)[C@H](C)O2)[C@H](C)[C@@H](O[C@@H]2O[C@H](C)C[C@H](N(C)C)[C@H]2O)[C@](C)(O)C[C@@H](C)C(=O)[C@H](C)[C@@H](O)[C@]1(C)O [Erythromycin] (20 µM) 1.07
NC(=O)NS(=O)(=O)c1ccc(N)cc1 [Sulfacarbamide] (20 µM) 1.01
O=c1[nH]cc(F)c(=O)[nH]1 [5-fluorouracil] (20 µM) 0.979
NC(=O)N/N=C/c1ccc([N+](=O)[O-])o1 [Nitrofural] (20 µM) 1.01
COC(=O)C1=C(C)NC(C)=C(C(=O)OC2CCCN(Cc3ccccc3)C2)C1c1cccc([N+](=O)[O-])c1 (stereo not given) [Benidipine hydrochloride] (20 µM) 1.02
CCNC(=O)CCC/C=C\C[C@@H]1[C@@H](/C=C/[C@@H](O)CCc2ccccc2)[C@H](O)C[C@@H]1O [Bimatoprost] (20 µM) 0.997
CN(Cc1ccc(C(C)(C)C)cc1)Cc1cccc2ccccc12 [Butenafine hydrochloride] (20 µM) 0.992
CN1CCC(OC(c2ccccc2)c2ccccc2)CC1 [Diphenylpyraline hydrochloride] (20 µM) 0.983
c1ccc2cc3c(ccc4ccccc43)cc2c1 [Benz[a]anthracene] (20 µM) 1.17
CC1=C(C(=O)O)N2C(=O)[C@@H](NC(=O)[C@H](N)c3ccccc3)[C@H]2SC1 [Cephalexin monohydrate] (20 µM) 1.01
CNc1ncnc2c1ncn2[C@@H]1O[C@H](CO)[C@@H](O)[C@H]1O [N6-methyladenosine] (20 µM) 1
Cn1nnc2c(C(N)=O)ncn2c1=O [Temozolomide] (20 µM) 0.998
CN[C@@H]1[C@H](O[C@H]2[C@H](O[C@H]3[C@H](O)[C@@H](O)[C@H](N=C(N)N)[C@@H](O)[C@@H]3N=C(N)N)O[C@@H](C)[C@]2(O)C=O)O[C@@H](CO)[C@H](O)[C@H]1O [Streptomycin sulfate] (20 µM) 0.977
